Calls of active or inactive are those of the source. No rule for the calls is given here.
Target: Pantothenate synthetase (Mycobacterium tuberculosis (strain ATCC 25618 / H37Rv)) (UniProt P9WIL5)
Assay: Recombinant Mtb pantothenate synthetase (PanC) inhibitors, coupled enzyme, confirmatory (AID 375);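 also: 0% = full reaction with vehicle and 100% = no enzyme background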
Conditions: coupled enzyme assay; at 10 µM, active compounds read high

Pantothenate synthetase (Mycobacterium tuberculosis (strain ATCC 25618 / H37Rv)), sequence (P9WIL5 whole entry, looked up): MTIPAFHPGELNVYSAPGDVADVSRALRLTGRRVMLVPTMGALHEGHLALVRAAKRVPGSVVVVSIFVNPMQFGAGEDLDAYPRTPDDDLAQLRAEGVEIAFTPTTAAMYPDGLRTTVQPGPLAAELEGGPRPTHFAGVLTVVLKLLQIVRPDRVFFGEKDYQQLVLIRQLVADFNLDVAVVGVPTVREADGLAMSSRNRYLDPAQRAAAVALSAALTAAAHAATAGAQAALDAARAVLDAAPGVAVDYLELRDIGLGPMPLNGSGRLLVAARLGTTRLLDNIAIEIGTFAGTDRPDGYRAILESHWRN

Row | SMILES | inhibition
1 | COc1ccc(C(=O)N2CCN(S(=O)(=O)c3cc(Cl)ccc3OC)CC2)cc1 | 5% (inactive)
2 | CCN(C(=O)c1c(-c2ccccc2)noc1C)c1ccccc1 | 0% (inactive)
3 | O=C(NCc1ccco1)C1CCN(c2ccc(N3CCOCC3)nn2)CC1 | 0% (inactive)
4 | O=C(CN1C(=O)COc2ccccc21)NCCCN1CCc2ccccc2C1 | 0% (inactive)
5 | COc1ccc(-n2c(Cc3cccn3C)nnc2SCC(N)=O)cc1 | 0% (inactive)
6 | O=C(c1ccccc1Oc1nnnn1-c1ccccc1)N1CCOCC1 | 0% (inactive)
7 | CCOC(=O)c1sc(N)c(C(=O)OCC)c1COC(=O)C1CC(=O)N(Cc2ccco2)C1 (stereo not given) | 6% (inactive)
8 | O=C(Nc1ccccc1)N1C(=O)C2(OCCO2)c2ccccc21 | 0% (inactive)
9 | COc1cc(NC(=O)C(C)Oc2ccccc2)c(C(=O)O)cc1OC (stereo not given) | 0% (inactive)
10 | COc1ccc(N(CC(=O)Nc2ccc3c(c2)OCCO3)S(=O)(=O)c2cccnc2)cc1 | 0% (inactive)
11 | CN1Cc2c(N)cccc2C(c2ccccc2)C1 (stereo not given) | 0% (inactive)
12 | CCC(=O)N1CCN(c2nc(-c3ccccc3)c3c(c2C#N)CCCC3)CC1 | 4% (inactive)
13 | O=C(C1CCCCC1)N1CCC(c2nc3c(nnn3Cc3ccccc3Cl)c(=O)[nH]2)CC1 | 4% (inactive)
14 | CC(C)NCC(O)COc1cccc2[nH]ccc12 (stereo not given) | 0% (inactive)
15 | O=C(CN(Cc1ccc(F)cc1)C(=O)c1ccco1)NCc1ccc(F)cc1 | 0% (inactive)
16 | CCOC(=O)C1CCN(C(=O)CN(Cc2ccccc2)S(C)(=O)=O)CC1 | 1% (inactive)
17 | O=C(CCn1c(=O)c2ccccc2n(CC(=O)NCCC2=CCCCC2)c1=O)NCc1ccco1 | 4% (inactive)
18 | Cc1nc2ccc(N3C(=O)CCC3=O)cc2[nH]1 | 5% (inactive)
19 | COc1ccccc1-c1cc(C(=O)Nc2cc(C)nn2-c2ccccc2)no1 | 6% (inactive)
20 | CC(=O)N1CCC2(CC1)CC(=O)c1cc(OCC(=O)NCc3ccco3)ccc1O2 | 3% (inactive)

Row | SMILES | inhibition
21 | COc1ccc(S(=O)(=O)N2CCCC(C(=O)NCc3ccccn3)C2)cc1 (stereo not given) | 7% (inactive)
22 | O=C(COc1ccccc1F)NC1CC1 | 3% (inactive)
23 | CC(=O)CCc1c(C)[nH]c2ccccc2c1=O | 1% (inactive)
24 | Cc1onc(-c2ccccc2)c1C(=O)Nc1ccc(S(=O)(=O)N2CCCCC2)cc1 | 0% (inactive)
25 | O=C(NCC1COCCO1)C1CCN(S(=O)(=O)c2ccccc2)CC1 (stereo not given) | 3% (inactive)
26 | CC(=O)NC(Cc1c[nH]c2ccccc12)C(=O)OCC(=O)Nc1cc(C)on1 (stereo not given) | 0% (inactive)
27 | CCOC(=O)N1CCC(NC(=O)c2ccc(OC)c(CN3CC(=O)N4CCCC4C3=O)c2)CC1 (stereo not given) | 0% (inactive)
28 | CC(=O)Nc1cccc(NC(=O)c2oc3ccccc3c2C)c1 | 0% (inactive)
29 | N#Cc1c(-c2ccccc2)nc(SCc2nc(N)nc(N3CCCCC3)n2)[nH]c1=O | 9% (inactive)
30 | O=C(NC1CCS(=O)(=O)C1)OC1CCCCC1 (stereo not given) | 0% (inactive)
31 | CCOC(=O)CSC1=Nc2ccccc2C2=NC(CC(=O)NCc3ccc(OC)cc3)C(=O)N12 (stereo not given) | 2% (inactive)
32 | CN(Cc1nc(-c2ccncc2)no1)S(=O)(=O)c1ccccc1 | 6% (inactive)
33 | COc1cc(C(=O)N2CCCC(c3nc(-c4cccs4)no3)C2)cc(OC)c1OC (stereo not given) | 0% (inactive)
34 | CCOc1ccc(-n2c(=O)cc(N3CCN(c4ccccc4)CC3)[nH]c2=O)cc1 | 0% (inactive)
35 | O=C(Nc1ccc(Cl)cn1)c1cccnc1 | 0% (inactive)
36 | CCN(CCCNC(=O)c1cn(CC)c2ccc(S(=O)(=O)N(C)C)cc2c1=O)c1cccc(C)c1 | 7% (inactive)
37 | CCNC(=O)CC(=O)Nc1ccccc1C(=O)O | 0% (inactive)
38 | Cc1ccc(-c2nn(C)c(=O)c3ccccc23)cc1S(=O)(=O)NCCN1CCOCC1 | 2% (inactive)
39 | O=C(CS(=O)(=O)c1cn(Cc2ccc(Cl)cc2)c2ccccc12)N1CCOCC1 | 0% (inactive)
40 | CC(=O)Nc1nc(=S)ss1 | 6% (inactive)
